RORgamma inh – ROR gamma (mouse) transcription inhibition; P51450; Drosophila S2 Gal4-RORgamma UAS-luciferase reporter, 20 h; Potency, µM (top dose mostly 53.6 µM), inactives show at the highest dose activity change, negative = inhibition, usual class: inhibitors; 5.4% of 310,000 active; AID 2551; further: on the % scale 0 is the no-effect control and ±100 the full control effect; nearly all actives have a fitted effect of over 60% in size
Target sequence (P51450 whole entry, looked up, the tested form may be a part): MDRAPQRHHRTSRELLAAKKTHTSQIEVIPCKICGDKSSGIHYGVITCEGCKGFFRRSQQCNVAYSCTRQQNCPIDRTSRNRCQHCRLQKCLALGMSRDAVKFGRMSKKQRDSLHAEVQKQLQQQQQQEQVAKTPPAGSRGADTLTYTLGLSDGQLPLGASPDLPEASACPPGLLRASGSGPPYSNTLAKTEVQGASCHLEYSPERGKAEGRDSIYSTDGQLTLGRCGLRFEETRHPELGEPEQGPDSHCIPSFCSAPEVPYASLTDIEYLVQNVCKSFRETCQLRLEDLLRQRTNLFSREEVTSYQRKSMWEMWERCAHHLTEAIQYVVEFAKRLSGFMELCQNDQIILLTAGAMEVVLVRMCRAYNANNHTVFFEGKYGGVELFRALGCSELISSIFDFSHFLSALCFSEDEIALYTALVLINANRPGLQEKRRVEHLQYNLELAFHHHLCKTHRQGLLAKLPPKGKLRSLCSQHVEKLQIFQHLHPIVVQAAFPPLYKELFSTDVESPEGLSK
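Luciferase reporter read in Schneider cells carrying Gal4-RORγ (mouse) and UAS-Photinus luciferase; cells given compound 1 h before 700 uM copper sulfate induction, then incubated 20 h at ambient temperature.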
ELG1 repair inh – inhibitors of ELG1-dependent DNA repair in HEK293T cells. Potency, µM (doses to about 46.1 µM), for inactives: at the highest dose activity change, negative = inhibition, hits mostly inhibitors. HEK293T ELG1-luciferase reporter, luminescence, 16 h; DNA damage induced by 5-fluorouridine. 2.3% of 330,000 active; further: on the % scale 0 is the no-effect control and ±100 the full control effect; nearly all actives have a fitted effect of over 55% in size
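In this reporter screen, reduction of luminescence relative to DMSO vehicle indicated activity. Compounds and 5-fluorouridine were added together to 2,000 cells per well, incubated for 16 hr at 37 °C, then developed with ONE-Glo.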
SW480 rerep – induces DNA re-replication in SW480 colon adenocarcinoma cells; SW480 DNA re-replication, Hoechst DNA content imaging, 48 h; Potency, µM (top dose mostly 46.1 µM), for inactives: at the highest dose re-replication activation, usual class: activators; 1.8% of 340,000 active; AID 624297; further: % of control where 0% means no effect; nearly all actives have a fitted effect of over 55% in size
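SW480 cells exposed to compounds for 48 hr at 37 C, 5% CO2, then Hoechst-stained 40 min. Nuclear DNA content imaged by fluorescence scanning (405 nm excitation, 500-530 nm emission); re-replication scored as increased high-intensity nuclei.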
MCF10A rerep – induces DNA re-replication in MCF 10a normal breast cells. Potency, µM (titrated, usually from 46.1 µM), for inactives: at the highest dose activity, positive = re-replication, most hits filed as activators. MCF 10A DNA re-replication, Hoechst nuclear intensity, 48 h. AID 624296. 2.9% of 350,000 active; further: % of control where 0% means no effect; nearly all actives have a fitted effect of over 50% in size
Gal4-VP16 FLuc – inhibits Gal4-VP16 luciferase reporter, ROR gamma counter-screen; 3.5% of 310,000 active; Potency, µM (highest dose often 53.6 µM), without a hit: at the top dose activity, negative = inhibition, usual class: inhibitors; AID 2546; Drosophila S2 Gal4-VP16 UAS-luciferase, luminescence, 20 h;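 further: Gal4-VP16 expression switched on by copper sulfate through the metallothionein promoter; on the % scale 0 is the no-effect control and ±100 the full control effect; nearly all actives have a fitted effect of over 50% in size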
Numbers without * were called inactive; [ ] = dose if it differs, or a comment. Rows were chosen to be rich in hits. Some 10% of all compounds tested hit in one or more screens of this group. The call rests on the fitted dose curve; in most records, active means well fitted curve in the direction sought with a large enough effect; inconclusive means small, poorly fitted or top-dose-only effect, or another doubt; inactive means no such curve, though single readings can be large; an effect the other way counts as inactive or inconclusive. Potency means the concentration at half of the fitted maximal effect.

`CCc1c(C)nc2ncnn2c1N1CCC(C(=O)Nc2ccccc2)CC1` gave RORgamma inh 24%, ELG1 repair inh 21µM*, SW480 rerep -10%, MCF10A rerep 1% and Gal4-VP16 FLuc 6%.
Screening COC(=O)c1[nH]c2ccc(C)cc2c1NC(=O)CCN1CCN(Cc2ccc3c(c2)OCO3)CC1 returned RORgamma inh 21%, ELG1 repair inh inconclusive, SW480 rerep -1%, MCF10A rerep 0% and Gal4-VP16 FLuc inconclusive.
For Cc1nn(-c2ccccc2)c2nc(-c3ccco3)cc(C(=O)O)c12 the results were RORgamma inh 19%, ELG1 repair inh 0%, SW480 rerep 0%, MCF10A rerep inconclusive and Gal4-VP16 FLuc 10%.
`O=C(Cc1ccc(F)cc1)OCn1nnc2ccccc2c1=O` gave RORgamma inh 9%, ELG1 repair inh -1%, SW480 rerep 5%, MCF10A rerep inconclusive and Gal4-VP16 FLuc -3%.
`COc1ccc(-n2c(=S)[nH]c3sc(-c4ccccc4)cc3c2=O)c(OC)c1` gave RORgamma inh 3.5µM*, ELG1 repair inh -4%, SW480 rerep 2%, MCF10A rerep 7% and Gal4-VP16 FLuc 7.1µM*.
Screening C/C(=N/OC(=O)c1ccccc1Br)c1ccc(C)cc1 returned RORgamma inh 16%, ELG1 repair inh inconclusive, SW480 rerep 2%[9.22 µM], MCF10A rerep inconclusive and Gal4-VP16 FLuc 6%.
C/C1=C2/[N-]C(C(CC(N)=O)[C@@]2(C)CCC(=O)NCC(C)OP(=O)([O-])O[C@H]2[C@@H](O)[C@@H](n3cnc4cc(C)c(C)cc43)O[C@@H]2CO)[C@]2(C)N=C(/C(C)=C3N=C(/C=C4N=C1C(CCC(N)=O)C\4(C)C)[C@@H](CCC(N)=O)[C@]\3(C)CC(N)=O)[C@@H](CCC(N)=O)[C@]2(C)CC(N)=O.CC(=O)O.[Co] (stereo partly specified) was read as RORgamma inh inconclusive, SW480 rerep 0%, MCF10A rerep -4% and Gal4-VP16 FLuc inconclusive.
For Cc1ccc(OCC(=O)N2N=C(c3ccc(Cl)cc3)CC2c2ccco2)c([N+](=O)[O-])n1 (stereo unspecified) the results were RORgamma inh 15%, ELG1 repair inh 21µM*, SW480 rerep -4%, MCF10A rerep 13% and Gal4-VP16 FLuc 6%.
For Cc1cc(C)cc(NC(=S)NCc2ccc3[nH]c4c(c3c2)CCCC4)c1 the results were RORgamma inh 2.5µM*, ELG1 repair inh inconclusive, SW480 rerep inconclusive, MCF10A rerep inconclusive and Gal4-VP16 FLuc 7.1µM*.
For COC(=O)c1sccc1N/N=C/c1cccc(OC)c1O the results were RORgamma inh inconclusive, ELG1 repair inh inconclusive, SW480 rerep -2%, MCF10A rerep inconclusive and Gal4-VP16 FLuc 16µM*.
For CCN(CC(=O)Nc1cc(OC)ccc1OC)Cc1nc2ccccc2c(=O)[nH]1 the results were RORgamma inh 20µM*, ELG1 repair inh inconclusive, SW480 rerep 1%, MCF10A rerep 1% and Gal4-VP16 FLuc -7%.
`COc1ccc(-c2nn(CCC#N)cc2/C=N/O)cc1` gave RORgamma inh 4%, ELG1 repair inh 10%, SW480 rerep -4%, MCF10A rerep -10% and Gal4-VP16 FLuc 3%.
Cc1c(N)c(C(C)(C)C)cc(C(C)(C)C)c1[N+](=O)[O-] was read as RORgamma inh 4%, ELG1 repair inh 9%, SW480 rerep -66%, MCF10A rerep 18µM* and Gal4-VP16 FLuc 4%.
COc1ccc(/C=N/NC(=O)C2C(=O)NCC2c2ccccc2)c(OC)c1 (stereo unspecified) was read as RORgamma inh 22%, ELG1 repair inh -4%, SW480 rerep -294%, MCF10A rerep -2% and Gal4-VP16 FLuc -4%.
`Cc1cccc(N2CN(Cc3cccnc3)CNC2=S)c1` gave RORgamma inh -5%, ELG1 repair inh 9%, SW480 rerep 1%, MCF10A rerep -2% and Gal4-VP16 FLuc 4%.
For O=C(NCCCCN1CCN(c2cccc(Cl)c2Cl)CC1)c1ccc2c(c1)Cc1ccccc1-2 the results were RORgamma inh -19% and Gal4-VP16 FLuc inconclusive.
Screening COc1ccc(CCNC(=S)Nc2ccccc2C)cc1 returned RORgamma inh 5µM*, ELG1 repair inh -7%, SW480 rerep -2%, MCF10A rerep -1% and Gal4-VP16 FLuc 20µM*.
`N#CC1=C(N)OC2=C(CCc3ccccc32)C1c1ccccc1Cl` (stereo unspecified) gave RORgamma inh -32%, ELG1 repair inh inconclusive, SW480 rerep 8.2µM*, MCF10A rerep 2.9µM* and Gal4-VP16 FLuc -10%.
For COC(=O)c1nn(-c2ccc(OC)cc2)c(=O)cc1NN the results were RORgamma inh -28%, ELG1 repair inh 6%, SW480 rerep 0%, MCF10A rerep 10% and Gal4-VP16 FLuc -13%.
